The nature of this assay: NCI Yeast Anticancer Drug Screen. Data for the sgs1 mgt1 strain (AID 161).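 Further: 0% = growth of cultures given vehicle only.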 To be noted: S. cerevisiae sgs1 mgt1 strain, hits give high values. On the procedure:
Growth inhibition of yeast strains with defined genetic alterations is measured as a screen for potential anti-cancer activity. Selected strains with alterations in DNA damage repair or cell cycle control were exposed to compounds and growth inhibition was measured relative to vehicle treated controls. The strain used in this assay is sgs1 mgt1

Setting [1] is: at 5.0 µM (retest, dose inferred, filed as 0.5).
[2] abbreviates: at 50.0 µM (retest, dose inferred, filed as 5.0).

Drawing on PubChem BioAssay (NCI), this text covers growth inhibition for 14 compounds.

About 79,000 compounds went through this panel and 15% of them were active in at least one assay; those are over-represented in the sample as a whole. Unmarked numbers belong to inactive results. The source made the active and inactive calls. No stated cut-off is given here; in the data, active means growth inhibition above about 70%; inactive means the rest.

`O=C/C(Br)=C\c1ccccc1`: the growth inhibition under setting [1] is 25%, the growth inhibition under setting [2] was 99% (active) and the growth inhibition (at 50.0 µM) is 49.5%.
Taken in the same sequence, the figures for `COC(=O)c1c(C)cccc1C(=O)c1c(C)cc(C)cc1C` were -1%, 82% (active) and 91.8% (active).
For `CC1CCCC(C(c2c[nH]c3ccccc23)c2c[nH]c3ccccc23)C1=O` (configuration not stated), in that order: 3%, 97% (active) and 79.7% (active).
With `CC12CCC3C(CCC4CC(O)CCC43C)C1CC1C2=NOC1O` (configuration not stated), the growth inhibition is 0% under setting [1], 99% (active) under setting [2] and 72.2% (active) (at 50.0 µM).
For `O=C(CCc1ccccc1)COC(=O)c1ccc([N+](=O)[O-])cc1`, in that order: -6%, 8% and -3.6%.
Regarding `O=C(CC1(O)C(=O)Nc2c(Cl)cccc21)c1ccc(Cl)cc1` (configuration not stated), the growth inhibition runs as follows: under setting [1], -19%; under setting [2], 36%; (at 50.0 µM) 33.8%.
For `O=C1/C(=C/c2cccc(O)c2)SC(=S)N1/C=C\c1nc2ccccc2[nH]c1=O`, in that order: -4%, 1% and 3.6%.
On to `CC(=O)CCC(Br)(CCC(Br)(CCC(C)=O)[N+](=O)[O-])[N+](=O)[O-]` (configuration not stated), for which the growth inhibition runs as follows: under setting [1], -5%; under setting [2], 33%; (at 50.0 µM) 81.8% (active).
For `O=c1cccccc1[O-].O=c1cccccc1[O-].O=c1cccccc1[O-].[La+3]`, in that order: 92% (active), 92% (active) and 87.5% (active).
As to `O=C1c2ccccc2/C=C\C(c2ccccc2)=N/N1c1ccccc1Cl`, the growth inhibition under setting [1] was 9%, the growth inhibition under setting [2] is 81% (active) and the growth inhibition (at 50.0 µM) was 83.8% (active).
As for `O=Cc1cc2ccccc2cc1C=O`, the growth inhibition is 84% (active) under setting [1], 96% (active) under setting [2] and 87.2% (active) (at 50.0 µM).
Taken in the same sequence, the figures for `CCCCCCCCCCCCCCN1CCSCC1` were 4%, 1% and 99% (active).
For `Cc1ccc(COCO)c(O)c1`, in that order: 2%, -4% and -10.8%.
Take `CCCCCCCCCCCCCCCC1C(N)C(=O)N(C)N1C` (configuration not stated): the growth inhibition under setting [1] was -19%, the growth inhibition under setting [2] was 95% (active) and the growth inhibition (at 50.0 µM) is 91.7% (active).
